Records with an inconclusive call do not appear. A call without a number means that no potency is given here. Activity calls are given as the source filed them. The call rests on the fitted dose curve; in most records, active means well fitted activation curve with a large enough effect; inconclusive means small, poorly fitted or top-dose-only effect; inactive means flat fitted curve, though single readings scatter.
Potency means the concentration at half of the fitted maximal effect.

Sequence of Pyruvate kinase PKM (Homo sapiens) (P14618 whole entry, looked up, canonical isoform): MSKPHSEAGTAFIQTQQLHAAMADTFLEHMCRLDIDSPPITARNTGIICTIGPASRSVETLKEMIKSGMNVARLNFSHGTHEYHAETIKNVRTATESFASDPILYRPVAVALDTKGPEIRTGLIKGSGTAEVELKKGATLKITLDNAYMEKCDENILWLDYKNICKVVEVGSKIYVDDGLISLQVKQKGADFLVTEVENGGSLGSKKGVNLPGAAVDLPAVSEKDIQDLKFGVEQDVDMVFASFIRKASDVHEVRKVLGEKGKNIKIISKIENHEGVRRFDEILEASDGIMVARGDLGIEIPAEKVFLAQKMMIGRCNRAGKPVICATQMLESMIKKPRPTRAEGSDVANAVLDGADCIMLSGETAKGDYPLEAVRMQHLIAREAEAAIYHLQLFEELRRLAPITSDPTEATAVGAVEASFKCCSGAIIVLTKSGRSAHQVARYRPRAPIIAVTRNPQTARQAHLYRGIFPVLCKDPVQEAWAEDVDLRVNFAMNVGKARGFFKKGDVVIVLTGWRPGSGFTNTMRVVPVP

The target of the test is Pyruvate kinase PKM (Homo sapiens) (UniProt P14618). The test is described as follows: Confirmation Concentration-Response Assay for Activators of Human Muscle isoform 2 Pyruvate Kinase: for Probe SAR. Further: nearly all actives have a fitted effect of over 60% in size. As to conditions: purified PKM2, ATP generation, Kinase-Glo luminescence; series mostly up to 57.5 µM. An excerpt:
NIH Chemical Genomics Center [NCGC]
Matthew G. Vander Heiden, M.D., Ph.D. [Harvard Medical School, 77 Avenue Louis Pasteur, Boston, MA 02115]
Human pyruvate kinase muscle 2 (hPK-M2) enzyme was supplied as a highly purified (>95% pure) preparation from Harvard Medical School and assayed for its ability to generate ATP from ADP using phosphoenolpyruvate (PEP) as a substrate. ATP generation was detected in a coupled reaction by luciferase-mediated luminescence, an ATP-dependent process. […] The enzyme was assayed at an intermediate level of activity to screen for both inhibitors and activators.
NCGC Assay Protocol Summary:
Three uL of substrate mix (at r.t.) in assay buffer (50 mM Imidazole pH7.2, 50 mM KCl, 7 mM MgCl2, 0.01% Tween 20, 0.05% BSA) was dispensed into white solid bottom 1,536 well microtiter plates so that the final concentrations of substrates in the assay were 0.1 mM ADP and 0.5 mM PEP. 23 nL of compound were delivered by a pin tool and 1 uL of enzyme mix (final concentration of 0.1 nM) in assay buffer (4 degree Celsius) was added. Plates were incubated at room temperature for 1 hour. Two uL of detection mix (Kinase-Glo, Promega; at 4 degree Celsius protected from light) was added and luminescence read by a ViewLux (Perkin Elmer) at 1 second exposure/plate. Data were normalized to the uninhibited (column 3) and AC100 inhibition (no enzyme in column 2). To monitor activation, the first column contained a titration of the activator, NCGC00031955-03 (16-point 1:2 dilutions in duplicate starting at 57 uM) and the first 16 rows of column 4 contained 57 uM of NCGC00031955-03.
`O=S1(=O)N=C(Oc2ccccc2Cl)c2ccccc21`: the Potency entry was “inactive”.

Take `COc1cccc(N2C(=O)c3ccccc3C2=O)n1`: the Potency entry was “inactive”.

Take `O=C1c2ccccc2C(=O)N1c1cnc2ccccc2c1`: the Potency entry was “inactive”.

On to `Cc1ccn2c(NC3CCCCC3)c(-c3ccc(C)o3)nc2c1`, for which the Potency entry was “inactive”.

Take `O=C1CCc2cc(S(=O)(=O)Nc3ccc4c(c3)OCCO4)ccc2N1`: the Potency was 20.6 µM (active).

For the molecule `Cc1ccc2nc(-c3ccc(C)o3)c(Nc3ccc(Cl)cc3)n2c1`, the Potency result is “inactive”.

For `COc1cccc(OC2=NS(=O)(=O)c3ccccc32)c1`, the Potency result is “inactive”.

On to `CC(=O)Nc1ccccc1OC1=N[S+](=O)([O-])c2ccccc21`, for which the Potency result is “inactive”.

Take `O=S1(=O)N=C(Oc2ccccc2)c2ccccc21`: the Potency entry was “inactive”.

On to `COc1ccc(N2C(=O)c3ccccc3S2(=O)=O)cc1`, for which the Potency result is “inactive”.

With `CNc1cccc(S(=O)(=O)N2CCN(S(=O)(=O)c3ccc4c(c3)OCCO4)CC2)c1`, the Potency was 0.259 µM (active).

In the case of `O=S(=O)(Nc1ccc(O)c(NS(=O)(=O)c2ccccc2)c1)c1ccccc1`, the Potency entry is “inactive”.

`O=S1(=O)N=C(Oc2ccc(C(F)(F)F)cc2)c2ccccc21`: the Potency entry was “inactive”.

Regarding `O=C1CCc2cc([S+](=O)([O-])Nc3ccc(N[S+](=O)([O-])c4ccc5c(c4)CCC(=O)N5)cc3)ccc2N1`, the Potency entry is “inactive”.

On to `Cc1ccc(NS(=O)(=O)c2cc3c(cc2N(C)C)NC(=O)CC3)cc1C`, for which the Potency is 0.366 µM (active).

As for `COc1cc(F)c(S(=O)(=O)N2CCN(S(=O)(=O)c3cccs3)CC2)c(F)c1`, the Potency is 0.0366 µM (active).

As for `Cc1ccc(-c2nc3ccccn3c2Nc2ccccc2C)o1`, the Potency result was “inactive”.

Turning to `Cc1ccc(NS(=O)(=O)c2cc3c(cc2Cl)CCC(=O)N3)cc1C`, the Potency is 0.163 µM (active).

With `O=C1CCc2cc(S(=O)(=O)Nc3cccc(Cl)c3)ccc2N1`, the Potency was 0.41 µM (active).

Consider `CCNc1cccc(S(=O)(=O)N2CCCN(S(=O)(=O)c3ccc4c(c3)OCCO4)CC2)c1`, for which the Potency is 0.206 µM (active).

As to `Cc1ccc(N2C(=O)c3ccccc3C2=O)c(C)c1`, the Potency entry was “inactive”.

Take `O=C1c2ccccc2C(=O)N1c1cccc(Cl)c1`: the Potency result is “inactive”.

Take `COc1cc(F)c(S(=O)(=O)N2CCCN(S(=O)(=O)c3ccc(NC(C)=O)cc3)CC2)c(F)c1`: the Potency was 16.3 µM (active).

For the molecule `Cc1cc(N2C(=O)c3ccccc3C2=O)n[nH]1`, the Potency result is “inactive”.

On to `O=S1(=O)N=C(N2CCOCC2)c2ccccc21`, for which the Potency result is “inactive”.

On to `Cc1ccc(C)c(NC2=NS(=O)(=O)c3ccccc32)c1`, for which the Potency result is “inactive”.

Consider `O=C1CCc2cc(S(=O)(=O)Nc3ccccn3)ccc2N1`, for which the Potency result was “inactive”.

`Cc1ccccc1N(C)C1=N[S+](=O)([O-])c2ccccc21`: the Potency entry is “inactive”.

With `O=C1c2ccccc2C(=O)N1c1cccnc1`, the Potency entry is “inactive”.

Take `COc1cc(F)c(S(=O)(=O)N2CCCN(S(=O)(=O)c3cccc(NC(C)=O)c3)CC2)c(F)c1`: the Potency was 2.91 µM (active).

As to `O=C1c2ccccc2C(=O)N1c1nccs1`, the Potency result was “inactive”.

On to `Cc1ccc(-c2nc3cccc(C)n3c2Nc2ccc(F)cc2)o1`, for which the Potency result is “inactive”.

Take `O=C(O)c1ccccc1OC1=NS(=O)(=O)c2ccccc21`: the Potency entry was “inactive”.

As to `Cc1ccc2nc(-c3ccc(C)o3)c(Nc3ccccc3)n2c1`, the Potency result was “inactive”.

With `COC(=O)c1ccccc1S(=O)(=O)Nc1ccc(OC)cc1`, the Potency entry is “inactive”.

`COc1cc(F)c(S(=O)(=O)N2CCN(S(=O)(=O)c3ccco3)CC2)c(F)c1`: the Potency is 0.183 µM (active).

As to `Cc1cc2c(s1)c1cnn(Cc3cc(F)ccc3F)c(=O)c1n2C`, the Potency was 1.12 µM (active).

Take `Cc1cc(NS(=O)(=O)c2ccc3c(c2)CCC(=O)N3)ccc1Cl`: the Potency is 0.517 µM (active).

On to `CC(=O)Nc1cccc(S(=O)(=O)N2CCN(S(=O)(=O)c3ccc4c(c3)OCCO4)CC2)c1`, for which the Potency was 1.03 µM (active).

`CC(=O)Nc1cccc(S(=O)(=O)N2CCCN(S(=O)(=O)c3ccc4c(c3)OCCO4)CC2)c1`: the Potency was 1.3 µM (active).
